# Data published in PubChem BioAssay (NCI).
# About 83,000 compounds went through this panel and 20% of them were active in at least one assay; those are over-represented in the sample as a whole.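 Plates (96-well) were seeded with cells, treated with compound at one concentration, and incubated for 48 hours before percent growth was determined.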 Unmarked numbers belong to inactive results. The source made the active and inactive calls. The calls were made as follows: active = growth percent below 10; inactive = the rest.
# What was measured:
# Assay in all cases: NCI-60 one-dose screen, 48 h (100 = growth as untreated, 0 = no growth, -100 = all killed)
# Conditions in all cases: 10 µM unless noted
# [1] = system: SK-MEL-2 melanoma
# [2] = system: EKVX NSCLC
# [3] = system: SN12C renal
# [4] = system: UO-31 renal
# [5] = system: TK-10 renal
# [6] = system: ACHN renal
# [7] = system: CAKI-1 renal
# [8] = system: A498 renal
# [9] = system: CCRF-CEM leukemia
# [10] = system: MOLT-4 leukemia
SMILES,growth [1],growth [2],growth [3],growth [4],growth [5],growth [6],growth [7],growth [8],growth [9],growth [10]
CN1CCN(CC(=O)N2c3cccc4cccc(c34)N(C(=O)CN3CCN(C)CC3)C2c2cn(-c3ccccc3)nc2-c2cccc([N+](=O)[O-])c2)CC1,-47.6% (active),17.8%,-21.5% (active),26.2%,-19.4% (active),-31.1% (active),14.4%,44.6%,-32% (active),-11.6% (active)
CCCCNc1nc(NN2C(=O)c3cccc4cccc(c34)C2=O)nc(-n2cnc3ccccc32)n1,99%,71.8%,90.5%,44.1%,100%,–,75.6%,35.9%,96.3%,77.4%
CC1(C)C2CC1C1(/C=N\Nc3ccccc3)C(C2)C(C#N)(C#N)C1(C#N)C#N (configuration not stated),92.7%,89%,90%,66.6%,133%,–,70.1%,97.1%,83.7%,95.7%
COc1ccc(/C=C(/C#N)n2nnc3cccc(F)c32)cc1,-10.4% (active),36.8%,28.9%,26.2%,46.5%,–,22.8%,-7.93% (active),21.3%,13.8%
Fc1cc(-c2nnc3n2NC(=Nc2ccc(Cl)cc2)CS3)c(Cl)cc1Cl,88.3%,95.2%,108%,65.6%,91.6%,–,94.2%,77.8%,214%,87%
COc1ccc2c(c1)c(-c1nn3cc(-c4cccs4)nc3s1)cn2C,91.5%,66.2%,79.3%,39.3%,73.3%,–,55.3%,50.3%,67%,45.7%
COc1cc(C(=O)/C=C/c2c(Cl)nc3sccn23)cc(OC)c1OC,86.1%,90.7%,66.3%,60.4%,106%,–,84.9%,88%,48.7%,74%
O=c1c2cc(F)ccc2sc2c(N3CCNCC3)nc3ccc(F)cc3c12,90.5%,66.4%,54.2%,31.8%,26.6%,–,-96.9% (active),45.5%,-12.1% (active),-36.5% (active)
O=c1c2cccc(F)c2sc2c(NCCCNCCO)nc3ccccc3c12,89.8%,55.4%,43.5%,19%,48.6%,–,3.45% (active),40.9%,22.7%,-6.18% (active)
COC(=O)CCC/C=C\C[C@H]1C=CC(=O)/C1=C/C[C@@H](O)CCc1cccc(C(F)(F)F)c1,-5.48% (active),6.52% (active),-36% (active),-92.5% (active),-3.59% (active),-87.2% (active),12.6%,-26.7% (active),-6% (active),-14.2% (active)
O=C(CS(=O)c1oc(-c2cccs2)nc1S(=O)(=O)c1ccc(Br)cc1)c1ccccc1 (configuration not stated),89.3%,111%,96.2%,80.3%,104%,–,90.9%,49.1%,94.1%,94.2%
NCCCNc1nc2ccccc2c2c(=O)c3cc(F)cc(Cl)c3sc12,105%,91.9%,82.7%,58.4%,106%,–,63.1%,66.3%,6.83% (active),77.7%
O=c1c2cc(F)ccc2sc2c(NCCCNCCO)nc3ccccc3c12,90.9%,51.9%,46.9%,10.9%,41%,–,-9.01% (active),2.69% (active),6.27% (active),-31.6% (active)
COc1cccc2c(=O)c3c(sc12)c(NCCCN)nc1ccccc13,103%,63.6%,48.4%,27.7%,65.6%,–,27.5%,25.2%,14.7%,8.43% (active)
COc1ccc(C(=O)C(C)C)c2ccccc12,97.9%,94.7%,109%,90.8%,90.5%,100%,97.9%,99%,-25.6% (active),97.2%
CC([C@H]1CCC2C3CCC4C[C@@H](NC=O)CC[C@]4(C)C3CC[C@@]21C)N(C)C (some centres not stated),-7.03% (active),29%,19.9%,0.264% (active),49.1%,–,-10.1% (active),29.1%,-21.6% (active),-49.9% (active)
COc1cccc(-c2nc(-c3ccc(NC(=O)C(C)C)cc3)[nH]c2-c2ccnc(Br)c2)c1,22%,45.1%,61.7%,12.1%,54%,–,36.2%,2.23% (active),21.8%,14.3%
CCCCCCn1c(-c2ccc(C(=O)O/N=C(\N)c3ccc(OC)cc3)cc2)nc(-c2ccccc2)c1-c1ccccc1,47.3%,-75.6% (active),-70.3% (active),-86.4% (active),–,-91.5% (active),-64.5% (active),4.08% (active),-35% (active),-35.7% (active)
Cc1ccc2sc3c(NCCCN)nc4ccccc4c3c(=O)c2c1,107%,82.7%,69.2%,47.1%,–,20.6%,-6.43% (active),44.6%,5.2% (active),-30.6% (active)
Cc1ccc(C2CC(c3ccc(Nc4ccnc5cc(Cl)ccc45)cc3)=NN2C=O)cc1 (configuration not stated),72.2%,50.1%,55.1%,31.9%,–,34.8%,49%,73.4%,28.2%,31.8%
COc1cccc2nc3n(c12)C(c1c(F)cccc1F)SC3 (configuration not stated),86.2%,101%,100%,77.6%,–,92.7%,106%,103%,89.5%,87%
CCc1ccc2nc(NC(=O)Cc3csc(NC(=O)c4ccco4)n3)sc2c1,67.9%,81.7%,79.4%,60.5%,–,57.2%,60.1%,83.9%,87.2%,39.9%
CCN(CC)c1ccc(C2=NN(C(C)=O)C(c3cc(OC)c(OC)c(OC)c3)C2)cc1 (configuration not stated),31.8%,29.8%,38.5%,-19% (active),–,40.3%,21%,-22.1% (active),12.6%,5.57% (active)
COc1ccc(C2C(C#N)=C(N)Oc3c2sc2c(C)cccc32)cc1 (configuration not stated),48.2%,42.3%,23.9%,33.9%,63.8%,–,3.44% (active),-5.44% (active),8% (active),12.9%
CC(=O)OC[C@H]1OC(Sc2sc(C(=O)c3ccc(Br)cc3)c(N)c2-c2nc3ccccc3s2)[C@H](OC(C)=O)[C@@H](OC(C)=O)[C@H]1OC(C)=O (some centres not stated),112%,80.5%,95.1%,61.4%,–,90.5%,67.6%,36.1%,85.5%,79.3%
Cc1cccc2c1S/C(=C/c1ccc([N+](=O)[O-])cc1)C2=O,103%,103%,98.8%,80.4%,–,102%,90.6%,59.8%,101%,94.5%
